Results on 28 compounds are retold here after PubChem BioAssay AID624329 (National Center for Advancing Translational Sciences (NCATS), 2012).

Results filed as inconclusive are left out. The source made the active and inactive calls. Calls come from the whole dose curve; as a rule, active = well fitted curve in the direction sought with a large enough effect; inconclusive = small, poorly fitted or top-dose-only effect; inactive = flat fitted curve, though single readings scatter.

The assay is described as follows: Quantitative high throughput screen for delayed death inhibitors of the malarial parasite plastid: Hit Validation with 3D7 at 48 hr using Flow Cytometry. Conditions: P. falciparum 3D7 growth, flow cytometry SYBR/MitoTracker; fraction of growth remaining: at 50 µM (top of the series). An excerpt:
The goal of this screen is to discover new antimalarial compounds that act by inhibiting the development of the apicoplast organelle in the malarial parasite Plasmodium falciparum. Some antibiotics, such as azithromycin and tetracycline, are known to interfere with the apicoplast translational machinery, and have a potent antimalarial effect. […] We developed a cell-based quantitative high throughput screen that leverages this "delayed death" phenotype to enrich for compounds that target the apicoplast. To detect small molecules that cause the delayed death phenotype, erythrocytes infected with firefly luciferase-expressing parasites were incubated with compounds for either one or two generations, corresponding to 48 and 96 hours, respectively. Growth inhibition was detected by a decrease in luciferase activity. Compounds that inhibited parasite growth in the second generation at least five-fold more potently than in the first generation were defined as delayed death inducing. These compounds were selected for confirmatory screening using a flow cytometry based assay. This hit validation assay used the 3D7 cell line and measured at 48 hours. NIH Molecular Libraries Probe Production Network [MLPCN] NIH Chemical Genomics Center [NCGC] MLPCN Grant: R21 NS059500 Assay Provider: David Fidock and Eric Ekland, Columbia University
Test compounds were diluted in 20 microliters of complete media (RPMI 1640 with 0.5% w/v Albumax (GIBCO), 24 mM sodium bicarbonate (Sigma) and 10 ug/mL gentamycin (Gibco)) in clear 384-well plates (Greiner). All liquid handling was conducted using a Bio Tek Precision 2000 pipetting system. Twenty microliters of infected erythrocytes, 0.2% parasitemia (for 48 hour time points) or 0.1% parasitemia (for 96 hour time points) were added to the compound dilutions (1% hematocrit, final concentration; 40 microliters, total culture volume). The assay plates were incubated for 48 hours, or 96 hours, at 37 masculine C in a humidified chamber (Billups- Rothenberg, Del Mar, CA, USA), gassed with 5%CO2/5%O2/ 90%N2. After one generation (48 hours), 5 microliters of culture were harvested and transferred to a second 384 well plate for fluorescent staining. Samples were stained with 30 microliters of 2 x SYBR Green I (Invitrogen) and 150nM MitoTracker Deep Red (Invitrogen) diluted in 0.9% NaCl, 0.2% dextrose (Baxter) supplemented with 2.5% Fetal Calf Serum (Gibco) (saline/FCS). Mature erythrocytes lack nuclei and mitochondria, therefore only parasitized erythrocytes retain the SYBR Green I and MitoTracker Deep Red. After 30 minutes at 37 masculine C, the stained cells were diluted in an additional 60 microliters of saline/FCS. The samples were harvested directly from the 384 well plate using a Hypercyt High Capacity Flow Platform (Intellicyt) paired with a C6 Flow Cytometer (Accuri). The flow cytometry files were analyzed using FlowJo software (FlowJo).
(Flow cytometry measures light scatter and fluorescence of single cells or particles in a stream.)
Turning to `CCCCOc1ccc(N2C(N)=NC(N)=NC23CCCCC3)cc1`, the Potency was 22.2 µM (active).

Turning to `O=C(CNC(=O)C1CCCCC1)OC(C(=O)c1ccccc1)c1ccccc1` (stereo not drawn), the Potency entry was “inactive”. The same measure, in the same setting: for `N#Cc1cccc(NC(=O)Cn2c3[n+](c4ccc(C(F)(F)F)cc42)CCCCC3)c1` the value was 19.9 µM (active); for `O=C(NCc1cccnc1)c1ccc(NS(=O)(=O)c2ccccc2)cc1`, 30.9 µM (active). On the same count and under the same terms, for `Cc1ccc(S(=O)(=O)Nc2ccc(C(=O)Nc3ccncc3)cc2)cc1` the value was 26.3 µM (active); for `CCC(=O)OC1C(N(C)C)CC(C)O[C@H]1O[C@H]1[C@H](C)[C@@H](O[C@H]2CC(OC)[C@@H](O)C(C)O2)[C@H](C)C(=O)O[C@@H](CC)[C@](C)(O)[C@@H](O)[C@H](C)C(=O)[C@@H](C)C[C@]1(C)O` (stereo partly drawn), “inactive”. On the same count and under the same terms, for `COc1cccc(CN2CCN(c3nc4nonc4nc3N3CCCCC3)CC2=O)c1` the value was 5.55 µM (active).

With `COc1ccc(NC(=S)N2CCC(Cc3ccccc3)CC2)cc1OC`, the Potency was 46.5 µM (active).

Consider `COc1ccccc1N1CCN(CCC(=O)Nc2ccc(F)cc2)CC1`, for which the Potency was 18.3 µM (active). On the same count and under the same terms, the value for `CO[C@@H]1[C@@H](OC2OC(C)C(OC3CC(C)(O)C(OC(=O)CC(C)C)C(C)O3)C(N(C)C)C2O)[C@@H](CC=O)C[C@@H](C)C(=O)/C=C\C2O[C@H]2C[C@@H](C)OC(=O)C[C@H]1OC(C)=O` (stereo partly drawn) was 2.95 µM (active); that for `CCCc1c(CC)c(=N)c2ccccc2n1C` was 6.48 µM (active). The same measure, in the same setting: the value for `CC(=O)NC[C@@H]1CN(c2ccc(N3CCOCC3)c(F)c2)C(=O)O1` was “inactive”; that for `COc1ccc2c(ccc[n+]2CC(=O)c2ccccc2)c1` was 9.29 µM (active). Turning to `CCCCN(CCCNC(=O)c1ccc(CS(=O)(=O)c2ccc(OC)cc2)o1)Cc1ccccc1`, the fraction of growth remaining is 0.163 (active). With `CCCCN(CCCNC(=O)C1CCN(C(=O)c2cc3sccc3n2C)CC1)Cc1ccccc1`, the Potency is 9.82 µM (active).

For `COc1ccc2cc3cc(C(=O)Nc4ccc5c(c4)OCO5)oc3nc2c1`, the Potency was 48.3 µM (active). Consider `CCOC(=O)c1ccc2c(c1)n(CC)c(/C=C/N(C)c1ccccc1)[n+]2CC`, for which the Potency is 1.52 µM (active).

Consider `Cc1c(F)c(N2CCNC(C)C2)cc2c1c(=O)c(C(=O)O)cn2C1CC1` (stereo not drawn), for which the Potency was 5.98 µM (active). On to `Cc1ccc(CN2CCC(n3nccc3NC(=O)c3ccccc3C)CC2)o1`, for which the fraction of growth remaining was 0.498 (active). Regarding `Clc1ccc(-c2c[n+](Cc3ccc(Cl)cc3Cl)c3n2CCCCC3)cc1`, the Potency is 5.64 µM (active).

With `CC1=Nc2cc(C(=O)N3CCCC3)ccc2Sc2ccc(C)cc21`, the fraction of growth remaining is 0.151 (active). For `O=C(CSc1ccc(-c2cccnc2)nn1)Nc1ccccc1C(F)(F)F`, the Potency was 12.4 µM (active). Still for that read-out and setting: for `CCOc1ccc(NC(=O)C[n+]2ccc(N(C)C)cc2)cc1` the value was 25.8 µM (active); for `Cc1ccc(-n2c(-c3ccc(Cl)cc3)c[n+]3c2CCC3)cc1`, 4.64 µM (active).

As to `CCOc1ccc(S(=O)(=O)Nc2cc(S(=O)(=O)N(CC)CC)ccc2N2CCCC2)cc1`, the Potency was 12.5 µM (active). Still for that read-out and setting: the value for `CCc1nc(SCC(=O)Nc2ccc(N(C)C)cc2)n[nH]1` was 0.4 µM (active); that for `CCCc1cc(=O)oc2cc(OC(C)C(=O)NCc3ccccn3)c(Cl)cc12` (stereo not drawn) was 16.9 µM (active). On the same count and under the same terms, for `c1csc(CNc2ncnc3nc[nH]c23)c1` the value was “inactive”.
